Screening results from PubChem.
This is one part of a sample in which hits are shown more often than they occur.
FECH block – inhibitors of human ferrochelatase, primary screen, biochemical, purified FECH, Ni-mesoporphyrin absorbance; Ferrochelatase, mitochondrial (Homo sapiens), P22830; Ni-mesoporphyrin absorbance 550 nm; calls only at 10 µM (by protocol); 20,000 tested, 3.3% active; AID 1671448, 2021;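 active means enzyme reaction rate more than 3 SD below the solvent-only control wells on the same plate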;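 further: lower slope than DMSO wells means FECH inhibition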
Target sequence (P22830 whole entry, looked up): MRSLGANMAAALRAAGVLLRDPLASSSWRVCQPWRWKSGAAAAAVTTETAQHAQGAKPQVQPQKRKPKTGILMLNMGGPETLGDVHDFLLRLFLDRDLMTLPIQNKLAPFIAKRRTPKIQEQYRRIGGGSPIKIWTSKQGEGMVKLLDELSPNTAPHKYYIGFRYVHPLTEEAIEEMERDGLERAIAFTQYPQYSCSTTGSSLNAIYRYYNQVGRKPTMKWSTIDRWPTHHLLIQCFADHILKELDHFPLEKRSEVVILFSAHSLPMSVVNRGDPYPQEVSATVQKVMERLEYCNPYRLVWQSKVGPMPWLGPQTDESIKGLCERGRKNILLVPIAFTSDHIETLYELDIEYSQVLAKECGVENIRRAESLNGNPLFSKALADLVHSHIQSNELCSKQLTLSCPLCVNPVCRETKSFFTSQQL
Calls only.

Results for Cc1cnc(CN(C)C(=O)c2ccc(OCC(=O)N3CCCCC3)cc2)[nH]1 ?
FECH block: active

How did Cc1ccc(-n2c(CN3CCN(S(=O)(=O)c4ccc(Cl)s4)CC3)nc3cccnc32)cc1 do in these assays?
FECH block: inactive

How did CCc1ccc(NCc2nc3nc4c(c(=O)n3[nH]2)CCC4)cc1 do in these assays?
FECH block: active

Results for O=C(NCCCN1CCCC1=O)c1ccc(CN2C(=O)CCn3nc(-c4ccccc4)cc32)cc1 ?
FECH block: inactive

What do the screens show for `COc1ccc(N2CCCS2(=O)=O)cc1NC(=O)Cc1cccc(C)c1`?
FECH block: inactive

How did CCCc1c(C)nc2nc(-c3ccco3)[nH]n2c1=O do in these assays?
FECH block: inactive

What do the screens show for `CCN1C(SCC(=O)Nc2cccc(Br)c2)=NS(=O)(=O)c2ccccc21`?
FECH block: active

How did Cc1nc2nc(C)c(NC(=O)Nc3cc(Cl)ccc3C)c(=O)n2[nH]1 do in these assays?
FECH block: inactive

How did CCc1csc(CNC(=O)c2ccc(-c3ncn[nH]3)cc2)n1 do in these assays?
FECH block: inactive

Results for CCCN(CC#Cc1ccccc1)C(=O)c1cccnc1 ?
FECH block: inactive

Results for CN1CCC2(CC1)CN(C(=O)CN1CCc3ccccc3C1)CCCN2C ?
FECH block: inactive

Results for Cn1c(=O)c(C(=O)Nc2ccccn2)nc2ccccc21 ?
FECH block: active

How did COc1cccc(Nc2nc(N3CCCC(C)C3)nc3c2cnn3-c2ccccc2)c1 (configuration not stated) do in these assays?
FECH block: inactive

Results for COc1ccc(-c2ncc3c(=O)n(Cc4cccc(OC)c4)c(=O)n(C)c3n2)cc1 ?
FECH block: inactive

How did CCOc1ccc(-c2ccnc(CC3CCN(C)CC3)n2)cc1C(=O)O do in these assays?
FECH block: inactive

Results for CS(=O)(=O)N1CCN(c2cc(-c3cccc(F)c3)ncn2)CC1 ?
FECH block: inactive

How did CCN(CC)S(=O)(=O)N1CCC(C(=O)Nc2cccc(CCc3nc4ccccc4n3C)c2)CC1 do in these assays?
FECH block: active

What do the screens show for `CC(C)(C)CNC(=O)c1[nH]cnc1C(=O)NC1CCC(O)CC1` (configuration not stated)?
FECH block: inactive

How did COc1ccccc1CNC(=O)CN1c2ccc(Br)cc2-c2ccccc2S1(=O)=O do in these assays?
FECH block: inactive

How did O=C(NCCn1c(CCc2ccccc2)nc2cccnc21)C1CCCC1 do in these assays?
FECH block: inactive

Results for CCc1ccc(S(=O)(=O)NCc2nc3cccnc3n2Cc2ccc(F)cc2)cc1 ?
FECH block: inactive

What do the screens show for `COc1ccc(Cl)cc1S(=O)(=O)Nc1cnc(N(C)Cc2ccccc2)c(C(=O)O)c1`?
FECH block: inactive

What do the screens show for `CCc1ccc2c(c1)-c1ccccc1S(=O)(=O)N2CC(=O)NCc1cccnc1`?
FECH block: active

What do the screens show for `O=C(Nc1ccccc1CCc1nc2ccccc2[nH]1)C1CCCN(S(=O)(=O)N2CCCC2)C1` (configuration not stated)?
FECH block: inactive

What do the screens show for `CCn1c(C2CCN(S(=O)(=O)c3ccc(C)c(C)c3)CC2)n[nH]c1=O`?
FECH block: inactive

What do the screens show for `CCn1c(-c2cc(C3CC3)[nH]n2)n[nH]c1=O`?
FECH block: active

Results for Cc1ccc(Cn2c(CNC(=O)c3ccncc3)nc3cccnc32)cc1 ?
FECH block: inactive

Results for COc1ccc(Nc2cc(C)nc3nc(-c4cccnc4)nn23)cc1 ?
FECH block: inactive

What do the screens show for `Cc1ccc(CN2CCCN(CC(=O)Nc3ccc(C)c(C)c3)S2(=O)=O)cc1`?
FECH block: inactive

How did Cc1ccc(C2=CC(c3c(F)cccc3Cl)n3nc(NC(=O)c4cccc(Cl)c4)nc3N2)cc1 (configuration not stated) do in these assays?
FECH block: inactive

What do the screens show for `COc1ccc(CNS(=O)(=O)c2cc(N3C(=O)CCS3(=O)=O)ccc2OC)cc1`?
FECH block: inactive

What do the screens show for `Cc1ccc(NS(=O)(=O)c2ccc3c(c2)CCN3C(=O)CCC(=O)N2CCOCC2)cc1`?
FECH block: inactive

How did COCCNc1oc2c(c1-c1ccc(Br)cc1)c(=O)n(C)c(=O)n2C do in these assays?
FECH block: inactive

What do the screens show for `O=C(Nc1nc2n(n1)C(c1ccc(Cl)cc1)C=C(c1ccccc1)N2)c1ccc(F)cc1` (configuration not stated)?
FECH block: inactive

How did CC(C)OC(=O)c1ccc(NS(=O)(=O)c2cc(-c3ccc(=O)[nH]n3)ccc2Cl)cc1 do in these assays?
FECH block: inactive

What do the screens show for `O=C(c1csc(S(=O)(=O)NC2CC2)c1)N1CCCC1`?
FECH block: inactive

What do the screens show for `Cc1ccc(NC(=O)CN2CCCN(Cc3ccccc3)S2(=O)=O)cc1`?
FECH block: inactive

Results for COc1cc(OC)cc(C(=O)Nc2ccccc2Sc2c(C)c(C)nc3ncnn23)c1 ?
FECH block: active

Results for Cc1ccc(NC(=O)N2CCC(n3cnc4cccnc43)CC2)cc1F ?
FECH block: inactive

What do the screens show for `COc1ccc(CNC(=O)c2ccc(Nc3cc(-c4ccccc4)ncn3)cc2)c(OC)c1`?
FECH block: inactive
